The values that follow come from the supplement of paper PMC10849652.

Common to all, as to test: log2 fold change, soluble protein after heating vs DMSO (PISA); higher = thermal stabilisation; K562 lysate, 10 uM; active = over 0.2 and 3.5 SD of the protein, either way, in both replicates (recomputed)
Compound in assay [1]: C1=CC=C(C=C1)[C@H](COC2=CC3=C(C=C2)NC(=O)N3)NC(=O)C4=CC=CN(C4=O)CC5=CC(=C(C=C5)F)F
In short, it runs like this: (§1)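 Log-two fold change in thermal stability relative to solvent controls is reported from duplicates. For each sample, crude K562 extract from dounce-homogenised pellets in PBS pH 7.4 with 1 mM MgCl2, at 1 mg/mL protein, was treated with 10 μM compound for 30 min. Aliquots heated for 3 min across 48°C-58°C were pooled, brought to 0.5% NP-40 at 4°C and cleared at 21,000xg for 90 min. The supernatant was quantified by TMTpro 16plex LC-MS/MS with channel sums equalised.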

Compound in assay [2]: CC1=C(SC2=C1C(=N[C@H](C3=NN=C(N32)C)CC(=O)N)C4=CC=C(C=C4)Cl)C
A digest of the protocol: as §1

Compound in assay [3]: CC1=C2C(=CC=C1)N=C(N(C2=O)C3=CC=CC=C3C)CN4C=NC5=C(N=CN=C54)N
A digest of the protocol:
as §1

Compound in assay [4]: Cc1sc2c(c1C)C(c1ccc(Cl)cc1)=N[C@@H](CC(=O)OC(C)(C)C)c1nnc(C)n1-2
In short, it runs like this:
as §1

Compound in assay [5]: c1ccc([C@@H]2C[C@H]2NC2CCNCC2)cc1
A digest of the protocol:
as §1

About 8,800 targets were measured; listed, in parts, are those with a hit and a random draw of the rest. About 0.5% of all pairs of compound and target were hits. A number with no mark means an inactive call.

UniProt Q8N4L2, sequence (Q8N4L2 whole entry, looked up): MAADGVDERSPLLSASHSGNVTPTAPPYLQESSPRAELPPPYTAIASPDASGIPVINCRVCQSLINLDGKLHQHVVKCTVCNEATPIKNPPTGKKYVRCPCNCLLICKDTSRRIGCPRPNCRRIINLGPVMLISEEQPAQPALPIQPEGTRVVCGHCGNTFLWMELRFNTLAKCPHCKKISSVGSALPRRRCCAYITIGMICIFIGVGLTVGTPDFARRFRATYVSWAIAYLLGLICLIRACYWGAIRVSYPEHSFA
UniProt Q96S99, sequence (Q96S99 whole entry, looked up): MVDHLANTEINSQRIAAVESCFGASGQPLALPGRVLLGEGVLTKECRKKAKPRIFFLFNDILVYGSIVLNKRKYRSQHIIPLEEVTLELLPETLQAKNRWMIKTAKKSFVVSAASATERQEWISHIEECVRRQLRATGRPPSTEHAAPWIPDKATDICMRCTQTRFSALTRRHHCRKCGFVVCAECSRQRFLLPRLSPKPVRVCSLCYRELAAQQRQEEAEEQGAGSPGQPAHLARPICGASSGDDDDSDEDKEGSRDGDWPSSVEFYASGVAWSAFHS
UniProt O94880, sequence (O94880 whole entry, looked up): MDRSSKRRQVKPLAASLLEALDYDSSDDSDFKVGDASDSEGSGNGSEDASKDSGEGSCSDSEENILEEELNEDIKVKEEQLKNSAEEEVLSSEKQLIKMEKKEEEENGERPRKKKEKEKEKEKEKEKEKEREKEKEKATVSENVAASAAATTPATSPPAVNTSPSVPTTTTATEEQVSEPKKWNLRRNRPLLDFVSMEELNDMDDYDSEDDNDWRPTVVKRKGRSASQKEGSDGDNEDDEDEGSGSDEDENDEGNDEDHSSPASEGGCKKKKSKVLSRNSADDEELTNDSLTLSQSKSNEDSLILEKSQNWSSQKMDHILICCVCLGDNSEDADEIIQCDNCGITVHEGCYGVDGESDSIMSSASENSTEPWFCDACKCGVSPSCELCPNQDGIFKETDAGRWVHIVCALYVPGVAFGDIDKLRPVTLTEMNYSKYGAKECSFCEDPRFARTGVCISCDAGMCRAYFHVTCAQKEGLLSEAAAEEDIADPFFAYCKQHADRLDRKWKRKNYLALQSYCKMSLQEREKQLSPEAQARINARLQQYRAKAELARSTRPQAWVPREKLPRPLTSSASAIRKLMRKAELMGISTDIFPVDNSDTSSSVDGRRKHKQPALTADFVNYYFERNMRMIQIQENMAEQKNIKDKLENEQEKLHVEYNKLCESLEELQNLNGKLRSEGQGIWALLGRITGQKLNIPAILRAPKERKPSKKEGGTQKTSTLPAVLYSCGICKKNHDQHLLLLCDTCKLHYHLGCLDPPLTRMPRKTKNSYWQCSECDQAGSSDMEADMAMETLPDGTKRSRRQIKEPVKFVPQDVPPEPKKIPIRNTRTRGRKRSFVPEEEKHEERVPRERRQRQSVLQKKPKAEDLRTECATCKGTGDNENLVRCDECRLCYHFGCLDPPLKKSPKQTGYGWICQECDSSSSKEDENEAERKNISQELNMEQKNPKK
UniProt Q9ULR3, sequence (Q9ULR3 whole entry, looked up): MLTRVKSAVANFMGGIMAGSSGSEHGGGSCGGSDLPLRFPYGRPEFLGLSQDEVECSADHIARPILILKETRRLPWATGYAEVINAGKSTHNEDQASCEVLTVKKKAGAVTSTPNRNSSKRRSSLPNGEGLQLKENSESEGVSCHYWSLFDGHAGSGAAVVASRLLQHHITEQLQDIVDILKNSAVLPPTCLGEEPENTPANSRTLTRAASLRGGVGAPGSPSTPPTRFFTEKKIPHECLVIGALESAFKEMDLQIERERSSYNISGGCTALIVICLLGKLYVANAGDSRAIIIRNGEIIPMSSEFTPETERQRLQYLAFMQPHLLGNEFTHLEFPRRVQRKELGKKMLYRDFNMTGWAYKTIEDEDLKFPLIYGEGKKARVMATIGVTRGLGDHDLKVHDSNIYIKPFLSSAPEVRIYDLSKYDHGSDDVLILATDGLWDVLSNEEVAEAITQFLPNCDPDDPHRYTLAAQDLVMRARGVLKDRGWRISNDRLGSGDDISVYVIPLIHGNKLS
UniProt P45877, sequence (P45877 whole entry, looked up): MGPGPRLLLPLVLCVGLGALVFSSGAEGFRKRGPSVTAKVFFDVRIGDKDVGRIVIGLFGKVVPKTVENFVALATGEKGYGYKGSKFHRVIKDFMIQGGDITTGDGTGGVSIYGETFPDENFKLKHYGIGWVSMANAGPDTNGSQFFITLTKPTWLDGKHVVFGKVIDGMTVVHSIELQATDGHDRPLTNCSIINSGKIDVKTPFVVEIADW
UniProt Q03393, sequence (Q03393 whole entry, looked up): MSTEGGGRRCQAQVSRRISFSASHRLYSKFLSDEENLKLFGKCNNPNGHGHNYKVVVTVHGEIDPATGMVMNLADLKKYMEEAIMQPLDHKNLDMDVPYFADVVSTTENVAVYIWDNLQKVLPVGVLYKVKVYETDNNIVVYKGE
UniProt P35236, sequence (P35236 whole entry, looked up): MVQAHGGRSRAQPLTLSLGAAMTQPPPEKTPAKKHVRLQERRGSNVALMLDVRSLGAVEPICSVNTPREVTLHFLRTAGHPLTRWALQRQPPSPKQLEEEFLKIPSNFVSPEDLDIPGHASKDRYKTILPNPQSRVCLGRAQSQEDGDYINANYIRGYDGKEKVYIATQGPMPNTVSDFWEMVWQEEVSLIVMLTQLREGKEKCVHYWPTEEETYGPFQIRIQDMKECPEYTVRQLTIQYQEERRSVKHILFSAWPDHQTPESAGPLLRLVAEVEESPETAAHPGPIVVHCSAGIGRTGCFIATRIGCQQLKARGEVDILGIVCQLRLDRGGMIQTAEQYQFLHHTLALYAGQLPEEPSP
UniProt Q05655, sequence (Q05655 whole entry, looked up): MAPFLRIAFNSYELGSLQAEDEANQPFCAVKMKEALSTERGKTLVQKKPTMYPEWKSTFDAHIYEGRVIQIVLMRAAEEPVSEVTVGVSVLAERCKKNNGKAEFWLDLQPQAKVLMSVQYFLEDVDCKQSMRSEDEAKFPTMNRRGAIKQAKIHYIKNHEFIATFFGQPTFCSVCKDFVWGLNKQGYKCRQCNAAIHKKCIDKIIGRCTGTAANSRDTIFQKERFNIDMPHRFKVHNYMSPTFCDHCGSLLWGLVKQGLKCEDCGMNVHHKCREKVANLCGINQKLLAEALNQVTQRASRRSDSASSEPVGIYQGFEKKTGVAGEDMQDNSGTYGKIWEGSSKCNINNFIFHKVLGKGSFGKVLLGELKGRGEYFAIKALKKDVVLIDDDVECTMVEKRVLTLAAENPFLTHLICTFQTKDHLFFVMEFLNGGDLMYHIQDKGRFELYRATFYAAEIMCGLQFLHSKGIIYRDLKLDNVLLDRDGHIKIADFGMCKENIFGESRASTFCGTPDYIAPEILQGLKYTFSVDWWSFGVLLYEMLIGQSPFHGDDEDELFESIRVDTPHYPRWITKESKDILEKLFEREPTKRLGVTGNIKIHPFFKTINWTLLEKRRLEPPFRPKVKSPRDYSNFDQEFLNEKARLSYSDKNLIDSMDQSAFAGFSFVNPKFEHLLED

Regarding PPIC (UniProt P45877), the log2 fold change in assay [1] is 0.209; in assay [2], -0.242; in assay [3], 0.12; in assay [4], 0.005; in assay [5] it was 0.055.

With PHF14 (UniProt O94880), the log2 fold change was 0.048 in assay [1], 0.025 in assay [2], -0.038 in assay [3] and 0.019 in assay [4].

For the target PWP1 (UniProt Q13610), the log2 fold change in assay [1] was 0.041; in assay [2], -0.041; in assay [3], -0.052; in assay [4] it was -0.004; in assay [5], 0.088.

On to PLEKHF1 (UniProt Q96S99), for which the log2 fold change was -0.019 in assay [1]; 0.034 in assay [2]; 0.029 in assay [3]; 0.01 in assay [4]; 0.014 in assay [5].

Regarding PIP4P2 (UniProt Q8N4L2), the log2 fold change was 0.03 in assay [1]; -0.068 in assay [2]; -0.012 in assay [3]; 0.012 in assay [4]; -0.106 in assay [5].

As to PTS (UniProt Q03393), the log2 fold change in assay [1] was -0.024; in assay [2] it was -0.274 (active); in assay [3] it was 0.032; in assay [4] it was -0.093; in assay [5] it was 0.022.

As for PRKCD (UniProt Q05655), the log2 fold change was 0.003 in assay [1]; 0.022 in assay [2]; 0.028 in assay [3]; -0.003 in assay [4]; 0.023 in assay [5].

For PPM1H (UniProt Q9ULR3), the log2 fold change in assay [1] was 0.011; in assay [2], -0.023; in assay [3], -0.008; in assay [4], 0.062; in assay [5], 0.05.

Regarding PTPN7 isoform 3 (UniProt P35236), the log2 fold change in assay [1] is -0.028; in assay [2], 0.002; in assay [3] it was -0.031; in assay [4], 0.015; in assay [5], -0.012.
